# Laboratory results from patent US20200347384, “Screening artificial nucleic acids by particle display” (THE REGENTS OF THE UNIVERSITY OF CALIFORNIA, published 2020).
# Tests used:
# [1] = biological target: T1, HIV-1 reverse transcriptase (HIV RT) (Human immunodeficiency virus, UniProt P03366;P03366 P03366:600-1159,P03366:600-1039); assay: MST; two 5' flanking nucleotides deleted; conditions: tags: His-tag (inferred from Ni-NTA immobilisation); XNA; TNA at all positions
# [2] = biological target: T1, HIV-1 reverse transcriptase (HIV RT); assay: MST; five 3' flanking nucleotides deleted; conditions: tags: His-tag (inferred from Ni-NTA immobilisation); XNA; TNA at all positions
Sequence,binding signal [1],binding signal [2]
TAGTAAATTGATTTAAAAATTTCATAAATGCTACATAA,~3 fold reduction in affinity,
AATAGTAAATTGATTTAAAAATTTCATAAATGCTA,,~3 fold reduction in affinity
